Screening results (PubChem)
MCF10A rereplic: A quantitative high throughput screen for small molecules that induce DNA re-replication in MCF 10a normal breast cells. MCF 10A DNA re-replication, Hoechst nuclear intensity, 48 h. Potency, µM (doses to about 46.1 µM), without a hit: top-dose activity, positive = re-replication, actives largely listed as activators. actives 2.9% (n = 350,000). AID 624296, 2012; further: potency means the concentration at half of the fitted maximal effect; % of control where 0% means no effect; nearly all actives have a fitted effect of over 50% in size
SW480 rereplic: A quantitative high throughput screen for small molecules that induce DNA re-replication in SW480 colon adenocarcinoma cells | AID 624297, 2012 | actives 1.8% (n = 340,000) | Potency, µM (highest dose often 46.1 µM), inactives show at the highest dose re-replication activation, usual class: activators | SW480 DNA re-replication, Hoechst DNA content imaging, 48 h; further: potency means the concentration at half of the fitted maximal effect; % of control where 0% means no effect; nearly all actives have a fitted effect of over 55% in size
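First, 250 cells per well were seeded. Next, compound or vehicle (23 nL) was pinned in, plates sat 48 hr at 37 C. Finally Hoechst was added for 40 min before fluorescence scanning.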
BCR signal inh: qHTS Assay to Find Inhibitors of Chronic Active B-Cell Receptor Signaling; actives 0.05% (n = 340,000); Potency, µM (series often up to 46.1 µM), for inactives: at the top dose activity change, negative = inhibition, actives largely listed as inhibitors; ABC-DLBCL IkBa-CBG/CBR reporter, luminescence ratio, 4 h; active means well fitted inhibition curve with a large enough effect in the signal ratio, with a control signal flat, not every such curve was filed as active; inconclusive means small, poorly fitted or top-dose-only effect, or effect the other way, or a change in a side signal; the % refers to the signal ratio;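 further: potency means the concentration at half of the fitted maximal effect; plate controls were basal doxycycline-induced cells for no effect and cells given 10 µM MG132 for full effect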
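TMD8 human ABC-DLBCL cells with doxycycline-inducible IκBα–green luciferase fusion and unfused red luciferase, in 0.5% FBS medium; compounds up to 46 uM, 4 h at 37C. Green/red luminescence ratio, filter-overlap corrected, fitted to concentration-response curves.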
IL-1B inflam inh: qHTS for Inhibitors of Inflammasome Signaling: IL-1-beta AlphaLISA Primary Screen; THP-1 LPS/ATP IL-1B secretion, AlphaLISA, 16 h; active compounds read low; AID 743279, 2014; activity change, % at 57.5 µM; actives 4.7% (n = 360,000); in the data active means activity change below about -50%; inconclusive means mostly about -30% to -49%; further: on the % scale 0 is the no-effect control and ±100 the full control effect
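THP-1 cells pretreated 1 hr with compounds (up to 57.5 uM final), then stimulated with LPS (250 ng/mL final) plus ATP (1.25 mM final); secreted IL-1B measured by AlphaLISA after 16 hr, decreased signal indicating inhibition.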
TDP1 cell noCPT: qHTS for Inhibitors of human tyrosyl-DNA phosphodiesterase 1 (TDP1): qHTS in cells in absence of CPT. actives 15% (n = 420,000). DT40 Tdp1-/- hTDP1 cells, no CPT, ATP luminescence, 48 h. Potency, µM (highest dose often 46.2 µM), inactives show at the top dose activity change, negative = growth inhibition, actives largely listed as inhibitors. AID 686978, 2013; further: potency means the concentration at half of the fitted maximal effect; on the % scale 0 is the no-effect control and ±100 the full control effect; nearly all actives have a fitted effect of over 55% in size
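Chicken DT40 Tdp1-/- cells stably complemented with human TDP1 were seeded at 400 cells/well with DMSO in place of 20 nM camptothecin. After compound pinning, cells grew at least 48 hr at 37 °C; viability read by CellTiter-Glo luminescence.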
DT40 TDP1 CPT: qHTS for Inhibitors of human tyrosyl-DNA phosphodiesterase 1 (TDP1): qHTS in cells in presence of CPT; actives 12% (n = 420,000); chicken DT40 Tdp1-/-;hTDP1 cells + 20 nM CPT, ATP luminescence, 48 h; Potency, µM (titrated, usually from 46.2 µM), for inactives: at the highest dose activity change, negative = growth inhibition, most hits filed as inhibitors; AID 686979, 2013; further: potency means the concentration at half of the fitted maximal effect; on the % scale 0 is the no-effect control and ±100 the full control effect; nearly all actives have a fitted effect of over 55% in size
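Cell growth measured by CellTiter-Glo luminescence after a minimum 48 h, 37 C compound exposure with 20 nM CPT in Tdp1-knockout DT40 cells stably expressing hTDP1, seeded 400/well; qHTS titration format.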
Numbers without * were called inactive; ? = inconclusive; nt = no result given; [ ] = remark or other dose. Shown are actives, neighbours in structure and some others; about 19% of the full set was active somewhere. Unless noted, the call rests on the fitted dose curve; in most records, active means well fitted curve in the direction sought with a large enough effect; inconclusive means small, poorly fitted or top-dose-only effect, or another doubt; inactive means no such curve, though single readings can be large; an effect the other way counts as inactive or inconclusive.

SMILES	MCF10A rereplic	SW480 rereplic	BCR signal inh	IL-1B inflam inh	TDP1 cell noCPT	DT40 TDP1 CPT
O=C(Oc1ccccc1C(=O)Nc1ccccc1)c1ccccc1Br	5.2µM*	15µM*	?	?	21µM*	18µM*
Cc1cc(C)c(Cn2c3ccccc3c3cnn(CC(=O)NCCC4=CCCCC4)c(=O)c32)c(C)c1	nt	nt	nt	nt	16µM*	21µM*
COc1ccc(NC(=O)C2=Cc3ccccc3OC2)cc1	1%	11%	?	-51*	?	-12%
COc1cccc(-c2cc(C(F)(F)F)nc(-n3cncn3)n2)c1	18%	-7%	4%	-23	-23%	-14%
CCOc1cccc2sc(N(CCN(CC)CC)C(=O)c3ccc(S(=O)(=O)N4CCCC4)cc3)nc12	3%	-6%	0%	-5	?	?
Nc1nc(NCc2ccc(Cl)c(Cl)c2)c2[nH]cnc2n1	nt	nt	nt	nt	13µM*	?
Cc1nc2ncccn2c1-c1csc(Nc2ccc(O)cc2)n1	28%	8%	?	-28	5.2µM*	?
O=C(O)c1ccc(CN2C(=O)c3cccc4c([N+](=O)[O-])ccc(c34)C2=O)cc1	5.8µM*	5.8µM*	?	-99*	16µM*	15µM*
CCOc1ccc(-n2c(C)c3c(C)nnc(C)c3c2C)cc1	nt	nt	nt	44	2.1µM*	2.9µM*
O=C(CCNC(=O)Cn1ccc2ccccc2c1=O)NCCCN1CCN(c2ccccc2F)CC1	-5%	1%	1%	1	-10%	-24%
O=C1CN(C(=O)c2ccc(S(=O)(=O)N3CCCC3)cc2)C(c2ccc(F)cc2)c2cc(Br)ccc2N1 (centres undefined)	nt	nt	nt	nt	18µM*	?
Cc1ccccc1CN1C(=O)c2ccccc2Sc2ccc(C(=O)NC3CCCCC3)cc21	nt	nt	1%	nt	16µM*	15µM*
COC(=O)c1ccc(NS(=O)(=O)c2cc(-c3cc(C)no3)ccc2OC)cc1	25%	18µM*	-24%	35	2.9µM*	3.7µM*
CC1CC(C)CN(S(=O)(=O)c2ccc3c(c2)CC(C)N3C(=O)C2CCC2)C1 (centres undefined)	6%	-27%	5%	-2	15µM*	23µM*
CCCN1CCN(C(=S)Nc2ccc3nc(N4CCN(CC)CC4)cc(C)c3c2)CC1	18µM*	?	4%	27	?	?
CCOc1ccc(CN(CCc2ccc3c(c2)OCO3)Cc2cc(OC)c(OC)cc2OC)cc1	nt	nt	nt	nt	15µM*	?
CCCCCCCCCCCCCCCCOCCOCCOCCOCCOCCOCCOCCOCCOCCOCCOCCOCCOCCOCCOCCOCCOCCOCCOCCOCCO	?	?	nt	nt	7.5µM*	24µM*
CCCCCCn1c(SCC(=O)NC2CCS(=O)(=O)C2)nc2ccccc2c1=O (centres undefined)	nt	nt	nt	-19	-6%	-17%
CN1c2ccsc2C(O)=C(C(=S)Nc2ccccc2)S1(=O)=O	-4%	-2%	?	52	23µM*	15µM*
Cc1nc(CN2CCN(C(=O)c3ccc(C(C)(C)C)cc3)CC2)cs1	1%	4%	13%	?	10µM*	?
